Screening data deposited in PubChem BioAssay by several laboratories.
PAX8 reporter = lowers PAX8-driven luciferase in RMG-I cells; inhibition, % at 12.6 µM; RMG-I TPO-luciferase reporter, SteadyGlo, 24 h; actives 1.2% (n = 360,000);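 active = mean replicate inhibition at least 60% with every replicate also reaching 60%; inconclusive = only one of the two criteria is met; inactive = mean below 60% and not all replicates reaching 60%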;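 also: luciferase light reporting Pax8 driven TPO promoter activity; plate controls were median of neutral control wells for no effect and mitoxantrone controls for full effect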
Shn3 3UTR inh = inhibitors of Schnurri-3 3'UTR reporter in osteoblasts. actives 0.52% (n = 360,000). inhibition, % at 12.5 µM. Clone20 osteoblast Shn3 3'UTR firefly luciferase, 24 h;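 active = mean inhibition of at least 75% with every replicate also reaching 75%; inconclusive = mean inhibition at least 75% but some replicate below; inactive = mean inhibition below 75%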;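 also: 0% = median of neutral control wells and 100% = pilot-screen positive control compound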
MITF TRPM1 inh = MITF TRPM1 promoter inhibition in SK-MEL-5 cells; SK-MEL-5 TRPM1 promoter luciferase, 24 h; inhibition, % at 12.5 µM; actives 0.83% (n = 330,000); AID 488899;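 active = mean inhibition across replicates of 60% or more, whatever share of single replicates reaches that level; inconclusive = some that reach 60%, reason not given; inactive = mean inhibition across replicates below 60%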
Peg3 prom inh = reduces Peg3 promoter-driven luciferase expression in HeLa. HeLa PEG-Prom luciferase reporter, luminescence, overnight. inhibition, % at 20 µM. actives 1.7% (n = 360,000). AID 588405;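 active = inhibition of at least 50% at 20 µM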
EWS-Fli inh = blocks EWS/Fli oncoprotein-driven transcription; actives 0.67% (n = 350,000); A673 NR0B1-luciferase reporter, viability-normalised; inhibition, % at 12.6 µM;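 active = mean inhibition of at least 50% after viability correction, with every replicate also passing that limit; inconclusive = mean reaches 50% but only one of two replicates passes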;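 also: firefly luciferase signal divided by Alamar Blue viability fluorescence both relative to DMSO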
ABHD5 PLIN5 PPI = inhibitors of human ABHD5-perilipin-5 interaction | Q00G26+Q8WTS1 | inhibition, % at 4 µM | Split G. princeps luciferase complementation, luminescence, 4 h | AID 602281 | actives 0.78% (n = 360,000);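 active = inhibition above the mean inhibition across every tested compound plus 3 SD, cut at about 22% in these data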;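 also: 0% = DMSO only wells and the 100% control is not disclosed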
Target sequence (Q00G26 whole entry, looked up): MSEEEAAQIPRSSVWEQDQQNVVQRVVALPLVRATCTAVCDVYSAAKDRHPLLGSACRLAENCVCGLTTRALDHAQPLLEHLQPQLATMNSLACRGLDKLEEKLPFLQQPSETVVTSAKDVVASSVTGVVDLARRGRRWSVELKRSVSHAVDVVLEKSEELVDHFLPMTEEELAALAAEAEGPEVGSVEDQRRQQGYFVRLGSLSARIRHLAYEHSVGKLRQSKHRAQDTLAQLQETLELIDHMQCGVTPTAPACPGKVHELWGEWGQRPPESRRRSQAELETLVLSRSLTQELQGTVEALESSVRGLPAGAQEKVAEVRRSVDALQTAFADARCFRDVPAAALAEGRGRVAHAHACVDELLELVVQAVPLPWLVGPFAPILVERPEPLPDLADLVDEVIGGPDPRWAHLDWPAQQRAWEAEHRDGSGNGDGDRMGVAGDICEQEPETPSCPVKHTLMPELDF
Target sequence (Q8WTS1 whole entry, looked up): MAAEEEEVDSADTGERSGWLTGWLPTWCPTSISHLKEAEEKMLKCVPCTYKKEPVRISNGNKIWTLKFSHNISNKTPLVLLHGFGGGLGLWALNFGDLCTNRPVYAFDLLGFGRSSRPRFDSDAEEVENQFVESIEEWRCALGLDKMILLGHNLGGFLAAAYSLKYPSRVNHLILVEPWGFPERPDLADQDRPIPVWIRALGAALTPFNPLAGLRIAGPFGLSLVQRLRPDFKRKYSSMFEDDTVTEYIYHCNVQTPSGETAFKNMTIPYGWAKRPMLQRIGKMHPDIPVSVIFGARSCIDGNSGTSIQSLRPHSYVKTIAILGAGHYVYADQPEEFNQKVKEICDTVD
The depositor's hits bear a star; u = inconclusive; x = no result given; ! = a repeat was not active. Shown are actives, neighbours in structure and some others; about 3% of the full set was active somewhere.

SMILES	PAX8 reporter	Shn3 3UTR inh	MITF TRPM1 inh	Peg3 prom inh	EWS-Fli inh	ABHD5 PLIN5 PPI
Nc1nc(CCl)nc(N(c2ccccc2)c2ccccc2)n1	99.2*	16.3	x	46.4	33.1	-3.0
N#Cc1c(N)nc(SCC(=O)NC2CCCCC2)c(C#N)c1-c1ccc(Cl)cc1	x	8.9	-1.8	73.9*	x	-1.8
CCOC(=O)c1csc(NC(=O)c2ccccc2)n1	-181.5	-52.0	x	-420.4	4.0	10.8
COc1ccccc1Cc1c(C(C)(C)C)nc2c3ccccc3ccn12	65.4*	11.4	x	5.2	7.9	3.1
COc1ccc(NC(=O)Cn2ncc(Cl)c(Cl)c2=O)cc1S(=O)(=O)N1CCOCC1	83.5*	19.3	-5.1	97.1*	38.6	14.2
COc1ccc2nc(NC(=O)c3cccc(-c4cc5ccccc5oc4=O)c3)sc2c1	-52.6	-22.4	2.5	99.1*	x	-2.0
CCN(C(C)=O)c1cnc(C=NNC(N)=S)c2ccccc12	16.5	u	48.2	53.6*	4.4	-27.9
COc1cccc(C(=O)Nc2ccc3c(cc2=O)[C@@H](NC(C)=O)CCc2cc(OC)c(OC)c(OC)c2-3)c1	x	16.4	62.1*	21.6	x	9.9
CCCC#Cc1ccc2c(c1)O[C@@H](CN(C)S(=O)(=O)c1cccc(OC)c1)[C@@H](C)CN([C@@H](C)CO)S2(=O)=O	65.7*	x	x	x	16.9	x
CCCCCCC(=O)O	x	-12.6	x	2.7	-5.4	-5.2
COc1ccc(C(=O)c2sc(Nc3ccccc3)nc2N)cc1OC	11.3	11.1	-33.2	78.1*	14.5	-6.9
CNC[C@@H]1Oc2ccc(NC(=O)Nc3ccccc3)cc2CC(=O)N([C@@H](C)CO)C[C@@H]1C	4.0	x	x	x	-11.3	x
C[C@@H]1CCCCO[C@@H](CN(C)Cc2ccc(C(F)(F)F)cc2)[C@H](C)CN([C@H](C)CO)C(=O)c2cc(NS(=O)(=O)c3cccs3)ccc2O1	89.0*	x	x	x	8.8	x
O=C(Nc1cccc(F)c1)N1CC(=O)N2[C@H](C1)[C@@H](c1ccc(-c3ccccc3)cc1)[C@@H]2CO	27.3	x	x	x	1.6	x
O=C(Cc1csc(Nc2nc(=S)[nH]c3ccccc23)n1)N1CCN(c2cccc(Cl)c2)CC1	27.3	10.1	77.6*	81.7*	46.2	-3.8
Cc1nnc(NCc2n[nH]c(=O)c3ccccc23)c2ccccc12	x	-8.1	20.0	106.4*	1.2	-1.5
CCN(CC)CCn1c(=N)n(CC(O)COc2cccc(C)c2)c2ccccc21 (stereo not drawn)	13.3	82.5	3.8	58.2*	15.5	5.2
C[C@H]1CN([C@@H](C)CO)C(=O)c2cc(NS(C)(=O)=O)ccc2O[C@H]1CN(C)S(=O)(=O)c1cn(C)cn1	x	x	x	x	0.6	x
CC(=O)Nc1nc(C)c(-c2csc(Nc3cccc(C(C)=O)c3)n2)s1	12.5	86.3*	65.1*	48.6	-1.7	-13.4
Cc1noc(C)c1NC(=O)Nc1cccc2c1O[C@@H](CN(C)CC1CCCCC1)[C@@H](C)CN([C@H](C)CO)C2=O	-10.7	x	x	x	9.1	x
CC(C)c1ccc(CNc2nc(NCC3CC3)nc3ccsc23)cc1	24.2	73.5	x	53.9*	24.8	-4.7
O=C(NC1CCCCC1)C(c1cccnc1)N(C(=O)CCl)c1ccc(F)cc1 (stereo not drawn)	109.2*	9.8	86.5*	68.6*	56.6*	6.9
Cc1ccc(C(=O)N2CCN3C(=O)c4ccccc4C23c2ccc(Cl)cc2)cc1 (stereo not drawn)	x	-46.3	44.0	26.1	x	-1.5
O=C(C[C@@H]1CC[C@@H]2[C@H](COC[C@H](O)CN2C(=O)c2ccc3c(c2)OCO3)O1)NCCN1CCCC1	-28.2	x	x	x	-6.1	x
CC1(C)C=Cc2c(ccc3c2OC[C@H](c2ccc(O)cc2O)C3)O1	-135.1	-15.1	-45.5	-268.7	-71.1	-23.3
SMILES	PAX8 reporter	Shn3 3UTR inh	MITF TRPM1 inh	Peg3 prom inh	EWS-Fli inh	ABHD5 PLIN5 PPI
O=C(C[C@@H]1CC[C@H]2[C@@H](COC[C@@H](O)CN2Cc2cccc(-c3ccncc3)c2)O1)N1CCOCC1	4.0	x	x	x	1.0	x
Cc1ccc(S(=O)(=O)N(C)C[C@@H]2Oc3ccc(NS(=O)(=O)c4cn(C)cn4)cc3CC(=O)N([C@H](C)CO)C[C@@H]2C)cc1	1.2	x	x	x	-5.8	x
COc1cc(C(=O)NC2CCN(C)CC2)ccc1Nc1ncc2c(n1)N(C1CCCC1)CCC(=O)N2C(C)C	x	6.0	74.3*	69.4*	x	4.8
COc1ccccc1-c1ccc2c(c1)O[C@@H](CN(C)CC1CC1)[C@@H](C)CN([C@H](C)CO)S2(=O)=O	x	x	x	x	-3.3	x
O=C(C[C@@H]1CC[C@@H]2[C@H](COC[C@H](O)CN2C(=O)c2ccc3c(c2)OCO3)O1)NCCN1CCCCC1	-7.7	x	x	x	-4.5	x
O=C(Nc1cccc(F)c1)c1cc(S(=O)(=O)N2CCC(C(=O)O)CC2)ccc1F	x	-15.8	2.8	-7.1	x	1.4
N#Cc1cccc(-c2ccc(C3[C@@H]4CN(S(=O)(=O)c5ccccc5F)C[C@H]3N4)cc2)c1 (stereo partly drawn)	-4.0	x	x	x	0.1	x
Cc1ccc(NC(=O)COc2ccccc2CNC(C)(C)CC(C)(C)C)cc1	x	30.9	52.2	74.5*	x	12.5
COC(=O)CN1C(=S)N(C)C(=O)C1CC(=O)Nc1ccccc1 (stereo not drawn)	114.6*	-0.5	-4.4	-0.7	-5.0	5.9
COc1ccc(OCc2nnc(SCC(=O)Nc3cccc(C(C)=O)c3)o2)cc1	-4.2	-15.1	5.6	23.4	-8.6	-8.9
COc1ccc(C(=O)N/C(=C\c2cn(C)c3ccccc23)C(=O)OCC(C)C)cc1	69.9*	19.2	-3.2	-1.7	11.6	-2.2
COc1ccc(CCn2c(C)cc(C(=O)CCl)c2C)cc1OC	1.1	11.3	44.2	61.4*	13.5	4.6
Cc1cccc(N2CCN(C(=O)c3ccc4nccnc4c3)CC2C)c1 (stereo not drawn)	27.2	16.3	0.5	-1.6	0.0	-1.0
COc1ccc(NC(=O)N2C[C@@H](O)COC[C@@H]3O[C@@H](CC(=O)N4CCN(C)CC4)CC[C@H]32)cc1	-22.1	x	x	x	-19.3	x
C[C@@H]1CCCCO[C@H](CN(C)S(C)(=O)=O)[C@@H](C)CN([C@H](C)CO)C(=O)c2cc(NC(=O)CCCN(C)C)ccc2O1	-12.9	x	x	x	-0.4	x
